A selection: hits, their analogues and other compounds. The true share with any hit is near 8.2%.
MCF10A rereplic: inducers of DNA re-replication in MCF 10A breast cells; Potency, µM (titrated, usually from 46.1 µM), without a hit: at the top dose activity, positive = re-replication, most hits filed as activators; MCF 10A DNA re-replication, Hoechst nuclear intensity, 48 h; actives 2.9% (n = 350,000); note: % of control where 0% means no effect; nearly all actives have a fitted effect of over 50% in size
KB-V1 cytotox: kills drug-selected multidrug resistant KB-V1 cells; actives 3.4% (n = 400,000); KB-V1 MDR cells viability, CellTiter-Glo, 72 h; Potency, µM (highest dose often 46.1 µM), actives largely listed as cytotoxic; note: % is set by controls: 0 for no effect and ±100 for the full control effect; nearly all actives have a fitted effect of over 60% in size
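Luminescent ATP read-out (CellTiter-Glo, 10 min) measures survival of drug-selected KB-V1 MDR cells after 72 h, 37 degrees C compound exposure. Medium: phenol-red-free DMEM, 10% FBS. Values from fitted concentration-response curves.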
SW480 rerep: induces DNA re-replication in SW480 colon adenocarcinoma cells; actives 1.8% (n = 340,000); SW480 DNA re-replication, Hoechst DNA content imaging, 48 h; Potency, µM (highest dose often 46.1 µM), without a hit: at the highest dose re-replication activation, hits mostly activators; AID 624297; note: % of control where 0% means no effect; nearly all actives have a fitted effect of over 55% in size
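First, 250 cells per well were seeded. Next, compound or vehicle (23 nL) was pinned in, plates sat 48 hr at 37 C. Finally Hoechst was added for 40 min before fluorescence scanning.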
ELG1 DNA repair: ELG1-dependent DNA repair inhibition | Potency, µM (titrated, usually from 46.1 µM), for inactives: top-dose activity change, negative = inhibition, usual class: inhibitors | actives 2.3% (n = 330,000) | HEK293T ELG1-luciferase reporter, luminescence, 16 h; DNA damage induced by 5-fluorouridine; note: % is set by controls: 0 for no effect and ±100 for the full control effect; nearly all actives have a fitted effect of over 55% in size
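Quantitative HTS, concentration-response format. 2,000 cells/well co-treated with 5-fluorouridine and compound, 16 hr in 5% CO2 at 37 °C; ONE-Glo luminescence read after 30 min.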
KB-3-1 tox: kills parental KB-3-1 adenocarcinoma cells; actives 1.4% (n = 400,000); Potency, µM (top dose mostly 46.1 µM), hits mostly cytotoxic; KB-3-1 viability, CellTiter-Glo ATP luminescence, 72 h; note: % is set by controls: 0 for no effect and ±100 for the full control effect; nearly all actives have a fitted effect of over 60% in size
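72 h, 37 °C compound treatment of KB-3-1 parental cells; CellTiter-Glo added, 10 min, luminescence read. Data corrected against DMSO-only plates and normalized before curve fitting.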
Numbers without * were called inactive. Calls come from the whole dose curve; as a rule, active = well fitted curve in the direction sought with a large enough effect; inconclusive = small, poorly fitted or top-dose-only effect, or another doubt; inactive = no such curve, though single readings can be large; an effect the other way counts as inactive or inconclusive. Potency is the fitted concentration of half-maximal effect.

For Cc1csc(NC(=O)CSc2nc(C)nc3c2c(=O)n(C)c(=O)n3C)n1 the results were MCF10A rereplic 11%, KB-V1 cytotox inactive, SW480 rerep -8%, ELG1 DNA repair 21µM* and KB-3-1 tox inconclusive.
Screening CSc1ccc(C(=O)/C=C/c2ccc(N)cc2)cc1 returned MCF10A rereplic 23µM*, KB-V1 cytotox inconclusive, SW480 rerep inconclusive, ELG1 DNA repair inconclusive and KB-3-1 tox inconclusive.
C=CCN(C(=O)CN1CCCCC1)c1nc(-c2ccccc2)cs1 was read as MCF10A rereplic inconclusive, KB-V1 cytotox inactive, SW480 rerep -6%, ELG1 DNA repair 8% and KB-3-1 tox inactive.
Screening O=C(NCC1CCCO1)c1cccc(S(=O)(=O)N2CCCCC2)c1 (centres undefined) returned MCF10A rereplic -6%, KB-V1 cytotox inactive, SW480 rerep inconclusive, ELG1 DNA repair 4% and KB-3-1 tox inactive.
`Cc1ccc2nc(SCC(=O)c3ccc(Cl)s3)[nH]c2c1` gave MCF10A rereplic -3%, KB-V1 cytotox 13µM*, SW480 rerep -6%, ELG1 DNA repair inconclusive and KB-3-1 tox inactive.
Screening CS(=O)(=O)N(CC(=O)N1CCN(Cc2ccc3c(c2)OCO3)CC1)C1CCCCC1 returned MCF10A rereplic -5%, KB-V1 cytotox 21µM*, SW480 rerep -6%, ELG1 DNA repair -1% and KB-3-1 tox inactive.
`CCOc1ccc(/C=N/Nc2cc(N3CCOCC3)ncn2)c(O)c1` gave KB-V1 cytotox inactive and KB-3-1 tox inconclusive.
For CC(O)COCC1OC2OC3C(COCC(C)O)OC(OC4C(COCC(C)O)OC(OC5C(COCC(C)O)OC(OC6C(COCC(C)O)OC(OC7C(COCC(C)O)OC(OC8C(COCC(C)O)OC(OC1C(OCC(C)O)C2OCC(C)O)C(OCC(C)O)C8OCC(C)O)C(OCC(C)O)C7OCC(C)O)C(OCC(C)O)C6OCC(C)O)C(OCC(C)O)C5OCC(C)O)C(OCC(C)O)C4OCC(C)O)C(OCC(C)O)C3OCC(C)O (centres undefined) the results were KB-V1 cytotox inactive and KB-3-1 tox inactive.
`O=C1CCCCC(=O)[C@H](OC(=O)c2ccccc2)C[C@H](c2ccccc2)O1` gave KB-V1 cytotox inconclusive and KB-3-1 tox inactive.
Screening COc1cc2sc(-c3ccccc3OC)c(-c3ccc(OCCN4CCCCC4)cc3)c2cc1OC returned MCF10A rereplic inconclusive, KB-V1 cytotox inconclusive, SW480 rerep -4%, ELG1 DNA repair 17% and KB-3-1 tox inconclusive.
For Cc1ccc(-c2nc(N/N=C/c3ccncc3)c3ccccc3n2)cc1 the results were MCF10A rereplic 3%, KB-V1 cytotox 23µM*, SW480 rerep 4%, ELG1 DNA repair inconclusive and KB-3-1 tox inconclusive.
`CCN1C(=O)c2cccc3c(S(=O)(=O)Nc4ccccc4OC)ccc1c23` gave MCF10A rereplic inconclusive, KB-V1 cytotox 16µM*, SW480 rerep 1%, ELG1 DNA repair inconclusive and KB-3-1 tox inconclusive.
Cc1ncc(CO)c(/C=N/NC(=O)c2cc(O)c(O)c(O)c2)c1O was read as ELG1 DNA repair 9%.
CCCCNC(=O)c1ccc2c(c1)N=C(CC)c1ccccc1S2 was read as KB-V1 cytotox 18µM* and KB-3-1 tox inconclusive.
For CNC(=S)N(CCc1c(C)[nH]c2ccc(C)cc12)Cc1cccs1 the results were MCF10A rereplic 3.7µM*, KB-V1 cytotox inconclusive, SW480 rerep 30%, ELG1 DNA repair inconclusive and KB-3-1 tox inactive.
For Cc1ccccc1-n1nc2c(c1NC(=O)c1c(-c3ccccc3Cl)noc1C)CS(=O)(=O)C2 the results were MCF10A rereplic 2%, KB-V1 cytotox 8.2µM*, SW480 rerep -1%, ELG1 DNA repair 8% and KB-3-1 tox inactive.
`CCOc1ccc(C(C)=O)cc1N1C(=O)C2C(C1=O)C1C=CC2C12CC2` (centres undefined) gave MCF10A rereplic -3%, KB-V1 cytotox inconclusive, SW480 rerep 0%, ELG1 DNA repair 6% and KB-3-1 tox inactive.
